In ChEMBL document CHEMBL4513216, “Probing the Open Global Health Chemical Diversity Library for Multistage-Active Starting Points for Next-Generation Antimalarials” (ACS Infect Dis, 2020):
Screen size: about 69,000 compounds; about 8,600 (12%) showed an effect of 50% or more. Shown is part of a subset that was picked to be rich in strong results.

What follows are compounds tested on Plasmodium berghei (assay: Screen against P. berghei liver stage (PbLuc), transformed with Luciferase, at 10uM). Conditions: tested at 10 uM.
Format: functional, HepG2

Row | SMILES | INHIBITION
1 | CCCS(=O)(=O)NCc1cccnc1OCc1ccccc1 | 50.4%
2 | COCC(=O)NCCC(=O)N1CCN(S(=O)(=O)c2ccc(Br)cc2)CC1 | 68.4%
3 | Cc1ccc(C)c(N2CCN(CC3(O)CCNC3)CC2)c1 (stereo unspecified) | 50.5%
4 | O=C(CC1=CSC2=NCCCN12)N1CCCCC1c1cccc(F)c1 (stereo unspecified) | 32.3%
5 | CCC(CNC(=O)c1ccco1)N1CCc2ccccc2C1 (stereo unspecified) | 51.4%
6 | Cc1c(C(=O)N2CCN(c3ccccn3)CC2)n(C)c2ccc(Cl)cc12 | 34%
7 | O=S(=O)(c1ccccc1)N1CCC2(CCCN2Cc2cccc(F)c2)C1 (stereo unspecified) | 78.8%
8 | C[C@H]1C[C@@H]2CCN(C(=O)c3cccn3C)C[C@H]2O1 | 25%
9 | CCCc1nc(Nc2cccc(C(N)=O)c2)c2c(n1)c(C)nn2CC | -28.15%
10 | CCN1CCOC(CNCc2ccccc2OCc2ccncc2)C1 (stereo unspecified) | 19.5%
11 | Cn1c(N2CC[C@H](O)C2)nc2cc(C(N)=O)ccc21 | 14.3%
12 | Cc1cc(NCc2ccc(CS(N)(=O)=O)cc2)nc(C)n1 | 11.8%
13 | O=C(C1CC1)N1C[C@@H](F)[C@@H](OCc2nc3ccccc3[nH]2)C1 | 7.85%
14 | Cc1ccccc1-c1noc(CN2CCOC(Cn3cccn3)C2)n1 (stereo unspecified) | 23.95%
15 | Cc1cs/c(=N/C(=O)c2csc(NCC(C)C)n2)[nH]1 | 90.8%
16 | CCCc1nnsc1C(=O)NCC(O)c1ccoc1 (stereo unspecified) | 15.5%
17 | CCOCCN1CCN(Cc2nnc(C3CC3)o2)CC1CC (stereo unspecified) | 0%
18 | COCC(=O)N1CCC2(C1)c1ccccc1S(=O)(=O)N2CCC(C)C (stereo unspecified) | -14.2%
19 | COc1ccc(-c2cnc(N(C)C)nc2C2CNCCO2)cc1 (stereo unspecified) | 21.7%
20 | CS(=O)(=O)N1C[C@H]2CC[C@@H](C1)N(C(=O)Cn1ccc3ccccc31)C2 | -7.98%
21 | COc1cccc(CN2CCCC2c2cccc(F)c2)c1OC (stereo unspecified) | 1.45%
22 | CCc1nc(N2CCCN(c3ncccn3)CC2)c2cnn(C)c2n1 | 33.3%
23 | Cc1ccc(-c2nc(CN3CCn4c(nnc4C4CC4)C3)co2)cc1 | -25.9%

Row | SMILES | INHIBITION
24 | COCC(=O)NC(C)c1cccc(Br)c1 (stereo unspecified) | -60.9%
25 | CCOC(=O)c1sc2ccsc2c1CNC(=O)C(C)(C)C#N | 20.6%
26 | Nc1nccc(N2CCNC(C(=O)NCc3ccccn3)C2)n1 (stereo unspecified) | 52.6%
27 | COCC(=O)N1C[C@H]2CN(Cc3cccc(F)c3)C(=O)[C@H]2C1 | 50.9%
28 | NC1CCCN(C(=O)c2csc(-c3ccc(C(F)(F)F)cc3)n2)CC1 (stereo unspecified) | 32.4%
29 | CC(O)CNC(=O)NCc1cccnc1OC1CCCC1 (stereo unspecified) | 22.7%
30 | O=C(CN1CCCC1COc1ccccc1)NCc1ccccn1 (stereo unspecified) | 38.2%
31 | CC(=O)Nc1nc(C2CCCN(C(=O)CN(C)C)C2)cs1 (stereo unspecified) | 8.72%
32 | O=C(COCc1ccccc1Cl)Nc1ccnn1CC1CCOC1 (stereo unspecified) | 42.1%
33 | Cc1cc(C)c2c(OCC(=O)N(C)CC(=O)NC(C)C)nn(C)c2n1 | -0.275%
34 | c1ccc(N2CC[C@@H]3CN(Cc4ccncc4)CCO[C@@H]3C2)cc1 | 65.1%
35 | OC(CN1CCN(CC2CCCCC2)CC1)c1ccccc1 (stereo unspecified) | 93.8%
36 | CCc1nccn1C1CCCN(C(=O)c2cnc3ccccc3n2)C1 (stereo unspecified) | 29.2%
37 | CCc1noc(CNc2ccc(CC(=O)N3CCSCC3)cc2)n1 | 28.5%
38 | COc1cc(C(=O)NCC2CC2)nc2c(C)cc(F)cc12 | 55.4%
39 | CN(C)C(=O)COCC1CN(Cc2ccsc2)Cc2nccn2C1 (stereo unspecified) | 46.2%
40 | Cc1cc(C)n(C2=NC(NCCCO)c3c(sc4c3CCCC4)N2)n1 (stereo unspecified) | 79.7%
41 | Cc1cnn(Cc2cc(F)ccc2F)c1NC(=O)NC1CC1 | 35.6%
42 | Cc1ccc(-c2csc3c(=O)[nH]c(N4CCCC(C(=O)O)C4)nc23)cc1 (stereo unspecified) | 32.8%
43 | CC(C(=O)N1CCCCC1)N1CCN(c2ncc(Cl)cn2)CC1 (stereo unspecified) | -15%
44 | Cc1nc2ccccc2c(=O)n1CCC(=O)N1CCCCCC1 | 1.05%
45 | CC(C)c1nnc2n1CCN(CCC(=O)N1CCc3ccccc31)C2 | 13.7%
46 | CC(C)(C)n1cc(C(=O)N2CCN(Cc3ccncc3)CC2)cn1 | 24.15%

Row | SMILES | INHIBITION
47 | NC(=O)C1CCN(C(=O)CCn2ccc3ccc(Br)cc32)CC1 | 10.6%
48 | Cn1nc2c(cc1=O)CN(CC(=O)Nc1nccs1)CC2 | 13.3%
49 | CC1(C)CN(CC(O)C(C)(C)C)C(=O)CN(C(=O)c2ccccc2)C1 (stereo unspecified) | 4.07%
50 | Cn1ccc(C2CCCCN2C(=O)c2cccc(-n3cccn3)c2)n1 (stereo unspecified) | 56.1%
51 | CC(C)(C)NC(=O)Cn1c(=O)n(Cc2ccco2)c2ncccc21 | 61.9%
52 | Cn1nc(C(=O)NCc2ccc(OC3CCCCC3)nc2)ccc1=O | 47.7%
53 | CN(CCc1nc(-c2cccc(Cl)c2)no1)CCn1cccn1 | 12.6%
54 | CCCc1nnsc1C(=O)NCC(O)c1cccs1 (stereo unspecified) | 19.9%
55 | Cc1nn(C)c2nc(C3CC3)c(Cl)c(C(=O)O)c12 | 23.4%
56 | O=C([C@@H]1CC[C@@H]2[C@@H](CCN2Cc2cccs2)O1)N1CCCCO1 | -75.3%
57 | COc1nc2c(cc1C(=O)NCc1noc(-c3ccco3)n1)CCC2 | 55%
58 | Cc1cc(C)cc(OCCN(C)Cc2ccc(S(=O)(=O)N(C)C)o2)c1 | 7.39%
59 | Cc1nn(C)cc1CN1CCc2nc3sccc3c(=O)n2CC1 | 30.5%
60 | Cc1ccccc1N1CCCN(CC2(O)CCCNC2)CC1 (stereo unspecified) | 39.9%
61 | O=C(NS(=O)(=O)c1cnn(-c2ccccc2F)c1)c1ccoc1 | -17.4%
62 | O=C(c1nn[nH]c1Nc1cccc(Cl)c1)N1CCSCC1 | 8.38%
63 | COCC(=O)NCc1ccc(-c2ccccc2C(=O)O)cn1 | -26.7%
64 | CN(C)CCN1CCCC12CCN(C(=O)c1cccn1C)CC2 | 20.5%
65 | Cc1ccccc1C1(C(=O)NCCN(C)C)CCOCC1 | 18.9665%
66 | O=C(C1CC1)N1CCc2c(ncnc2N2CCN3CCCC3C2)C1 (stereo unspecified) | 46.6%
67 | CCN(CC)c1ccc(C2c3c(n[nH]c3C)N=C3COC(=O)C32)cc1 (stereo unspecified) | 68.1%
68 | COc1ccc(C(=O)NS(=O)(=O)c2cccc(C#N)c2)cc1 | 15.5%
69 | CCC1=N[C@@]2(CC[C@@H]3CN(Cc4ccccc4F)C[C@@H]32)C(=O)N1CC | 13.5%

Row | SMILES | INHIBITION
70 | CCn1cc(CN2CCCC3(CCC(=O)N(CCC(C)C)C3)C2)cn1 (stereo unspecified) | 65.2%
71 | O=C(CCn1ncc2c(Cl)cccc21)NCCCn1cccn1 | -2.28%
72 | CNC(=O)c1[nH]nc2c1CN(c1cc(C3CCCNC3)nc(C)n1)CC2 (stereo unspecified) | 55.4%
73 | COc1ccccc1C1(CNc2snc(Cl)c2C#N)CCCC1 | 80.2%
74 | Cc1cccc(CN2CCc3ncnc(C)c3CC2)n1 | 6.8%
75 | CNC(=O)C1CN(C)CCN(CCCOc2ccccc2F)C1 (stereo unspecified) | 8.72%
76 | CS(=O)(=O)N1CCC2(CC1)CC(NCc1ccccn1)c1ccccc12 (stereo unspecified) | 45.7%
77 | CCCc1nnc2sc(C3CCN(C4CCN(C)CC4)CC3)nn12 | 44.8%
78 | O=S(=O)(NCc1cccnc1OC1CCCC1)N1CCOCC1 | 16.3%
79 | CN1C[C@@H]2CN(C(=O)C3CCOC3)C[C@@H]2C1=O (stereo partly specified) | 33%
80 | O=C(NCCn1ccc(-c2ccccn2)n1)C1CCC1 | 14.3%
81 | CCN(Cc1ccccc1)Cc1nc2c(cnn2C)c(=O)[nH]1 | -51.5%
82 | CNS(=O)(=O)CCCn1nnc(-c2ccc(F)c(C)c2)n1 | -6.51%
83 | COc1ccccc1NC(=O)N(CCO)Cc1ccsc1 | 77.6%
84 | COc1ccc(CNC(=O)CCN2C[C@@H](C)[C@](O)(C3CC3)C2)cc1 | 25.4%
85 | CC(C)n1ccnc1C1CCN(Cc2ccc(C(F)(F)F)c(F)c2)CC1 | 42.5%
86 | CCCNC(=O)Nc1cc2c(cc1SC)OCCO2 | 8.47%
87 | COc1cccc(CC2CCCN2CCCC#N)c1 (stereo unspecified) | 34.1%
88 | CC1(C(=O)NCc2cc(F)cc(F)c2)CCOCC1 | 37.5%
89 | CC(NC(=O)CCc1ccsc1)c1ccc2c(c1)NC(=O)CO2 (stereo unspecified) | 1.223%
90 | CNC(=O)C1CN(C(=O)COc2ccccc2)Cc2cn(C)nc21 (stereo unspecified) | 42.6%
91 | O=C(O)COc1ccc(Cl)cc1CN1CCC2(CCNCC2)CC1 | 5.46%
92 | CN(C)C(=O)N1CC[C@@H](O)[C@@H]1Cc1cnn(C)c1 | 19.5%

Row | SMILES | INHIBITION
93 | CC(C)c1noc(CN2CCN(C(=O)c3ccc(F)cc3)CC2)n1 | 16.8%
94 | CCC(CN1CCCCC1)NC(=O)C1(c2ccc(F)cc2)CC1 (stereo unspecified) | 48.2%
95 | CC1CCN(c2nc3cn(-c4ccc5c(c4)OCO5)c(=O)c-3c[nH]2)CC1 | 23.5%
96 | O=C(C1=CCCCC1)N1CCC2(CC1)COC(COc1ccccn1)C2 (stereo unspecified) | 3.41%
97 | Cc1nc(Nc2nnc(C)s2)cc(C2CCCN2c2ccncn2)n1 (stereo unspecified) | 25.6%
98 | Cc1ccc2c(n1)N(Cc1cccnc1)CCN(C(=O)C1CC1)C2 | 31.1%
99 | CC(=O)N1C[C@H](NC(=O)c2cscn2)[C@@H]2OCCC[C@@H]21 | 42.6%
100 | O=C1NC2(CCN(Cc3cccnc3)CC2)CC1c1ccncc1 (stereo unspecified) | 49.5%
101 | NC(=O)c1cnc(NC2CC2)nc1CCNC(=O)CC1CCCC1 | 31.3%
102 | CCC1=N[C@@]2(CC[C@@H]3CN(Cc4ccc(Cl)cc4)C[C@@H]32)C(=O)N1C | 50.6%
103 | O=C(c1ccncc1)N1CC[C@H]2[C@H]1CCN2S(=O)(=O)C1CC1 | -69.3%
104 | COc1ccc(CNC(=O)N2CCc3sccc3C2)cc1O | -45%
105 | Cc1ccc(C(=O)NC2CCN(CC(=O)N(C)c3ccccc3)CC2)o1 | 7.27%
106 | CC(C)c1nc(C2CCCN2CCCc2nc3ccccc3o2)no1 (stereo unspecified) | 26.3%
107 | Cn1nnnc1SC1CCN(c2ccccc2Cl)C1=O (stereo unspecified) | 23.9%
108 | CN(C)C1CCN(C(=O)c2n[nH]c3c2CCN(CC2CCC2)C3)CC1 | -39%
109 | COc1ccc(S(=O)(=O)NC(=O)COC2CCCCC2)cc1 | 14.1%
110 | Cc1ccc(CN2C[C@H](OCCN(C)C)[C@H]3COC[C@H]32)o1 | 14.6%
111 | Nc1cc2c(nn1)CCN(C(=O)CC1CCCC1)C2 | 2.26%
